Results on 9 molecules are retold here after PubChem BioAssay (Tox21).

Assay [1] has as its target Gonadotropin-releasing hormone receptor (Homo sapiens) (UniProt P30968). The experiment in a line: Human gonadotropin-releasing hormone receptor (GnRHR) small molecule agonists, calcium flux assay in GnRHR-HEK293 cells (AID 1920063). Also: nearly all actives have a fitted effect of over 35% in size. The method in brief:
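Cells: HEK293 stably expressing human GnRHR. Steps: overnight (18 h) culture, 1 h calcium dye loading at 37 C, compound addition, kinetic fluorescence read at 480/540 nm. Each compound tested at 15 concentrations in triplicate.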
For orientation: A change in cytosolic calcium serves as a functional read-out for many receptors and channels.

Assay [2] deals with KiSS-1 receptor (Homo sapiens) (UniProt Q969F8). Put plainly: Human kisspeptin (KISS1R) small molecule agonists, calcium flux assay in KISS1R-HEK293 cells (AID 1920064; active = well fitted activation curve with a large enough effect in the repeat runs). The essentials:
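Cells plated and incubated 18 h; dye added, 1 h at 37 C; compounds in DMSO pinned in; signal read at 480/540 nm every second for 3 min. Each compound tested at 15 concentrations in triplicate.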

Assay [3] can be described thus: p53 small molecule agonists, cell-based qHTS assay with human liver microsomes (AID 1963577).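 Also: p53 response element beta-lactamase reporter cells with liver microsomes plus NADPH.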 The essentials:
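Metabolically competent format: test substances, human liver microsomes and NADPH (both 0.5 mg/mL final) incubated with p53RE-bla cells 16 h at 37 C. Beta-lactamase reporter signal then quantified by fluorescence.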
For orientation: qHTS replaces the single test concentration by a dilution series.

Assay [4] in a line: p53 small molecule agonists, cell-based qHTS assay with rat liver microsomes (AID 1963578). The method in brief:
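Each plate received p53RE-bla cells, then compound, then rat liver microsomes and NADPH (both 0.5 mg/mL final). Plates were held 16 h at 37 C, and beta-lactamase activity was detected with LiveBLAzer over 2 h.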

Assay [5] is described as follows: p53 small molecule agonists, cell-based qHTS assay with human liver microsomes: qHTS cell viability counter screen (AID 1963579). Also: nearly all actives have a fitted effect of over 45% in size. Also: potency is read from the fitted curve at half-maximal effect. The method in brief: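 Tox21 library compounds, delivered from DMSO stocks, were tested on p53RE-bla cells together with 0.5 mg/mL human liver microsomes and 0.5 mg/mL NADPH (final) over 16 h at 37 C; CellTiter-Glo luminescence served as the cytotoxicity measure.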

Assay [6] in a line: p53 small molecule agonists, cell-based qHTS assay: qHTS cell viability counter screen (AID 1963581). Also: nearly all actives have a fitted effect of over 45% in size. Also: potency is read from the fitted curve at half-maximal effect. The essentials:
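Cells: HCT-116 with p53 response element-driven beta-lactamase. Treatment: 16 h, 37 C, compounds in DMSO. Read: CellTiter-Glo luminescence after 30 min RT.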

Assay [7] can be described thus: p53 small molecule agonists, cell-based qHTS assay (AID 1963582; active = well fitted activation curve with a large enough effect in the signal ratio in the repeat runs, not every such curve was filed as active; the % refers to the signal ratio; also: potency is read from the fitted curve at half-maximal effect). The essentials:
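Quantitative HTS in p53RE-bla cells: after a 5 h settling period, compounds delivered in DMSO were left on cells for 16 h at 37 C, and reporter induction was measured as fluorescence following 2 h substrate loading.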

Assay [8] has as its target 5-hydroxytryptamine receptor 2A (Homo sapiens) (UniProt P28223). The experiment in a line: 5-hydroxytryptamine receptor 2A (HTR2A) small molecule antagonists, cell-based qHTS assay (AID 1963586). Also: nearly all actives have a fitted effect of over 45% in size. Also: potency is read from the fitted curve at half-maximal effect. The essentials: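 Antagonist-mode intracellular calcium assay: DOI (4 nM) added after 5 min compound pre-incubation at room temperature to dye-loaded HTR2A-CHO cells. Fluorescence followed for 3 min, sampled every second.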

In assay [9] the target is Muscarinic acetylcholine receptor M1 (Homo sapiens) (UniProt P11229). Put plainly: Cholinergic receptor muscarinic 1 (CHRM1) small molecule antagonists, cell-based qHTS assay (AID 1963588). Also: nearly all actives have a fitted effect of over 40% in size. Also: potency is read from the fitted curve at half-maximal effect. The essentials: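 CHRM1-CHO calcium-flux assay, antagonist mode. Cells were seeded 18 h, dye-loaded 1 h at 37 C and given compound for 5 min at RT, then acetylcholine was added at 50nM. FDSS fluorescence was read 3 min; 15 concentrations, three runs.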

The nature of assay [10]: cAMP Responsive Elements (CRE) small molecule agonists, cell-based qHTS assay (AID 1963590). The essentials: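 Agonist mode qHTS in CRE-bla HEK 293T cells: compounds dosed from DMSO for 3 h at 37 C/5% CO2, followed by LiveBLAzer B/G FRET substrate for 2 h at room temperature.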
The nature of assay [11]: cAMP Responsive Elements (CRE) small molecule antagonists, cell-based qHTS assay (AID 1963591; active = well fitted inhibition curve with a large enough effect in the signal ratio in the repeat runs, not every such curve was filed as active; the % refers to the signal ratio). The essentials: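 Antagonist mode: test compounds are co-incubated with the adenylyl cyclase activator NKH477 (0.25 uM final) on CRE-bla HEK293T cells for 3 h at 37 °C, followed by LiveBLAzer substrate loading.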
For assay [12], the target named is Beta-2 adrenergic receptor (Homo sapiens) (UniProt P07550). Put plainly: Adrenergic beta2 receptor (ADRB2) small molecule antagonists, cell-based qHTS assay (AID 1963592). Also: series mostly up to about 92 µM; nearly all actives have a fitted effect of over 50% in size. The essentials: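 Cells (CHO, stable ADRB2 overexpression) incubated 18-20hr at 37C; compounds added from DMSO; agonist mix (1nM isoproterenol, 100uM IBMX, 25uM Ro-20-1724) added; 0.5hr RT; d2-cAMP and anti-cAMP-cryptate added; 1hr RT; 665/615 nm read.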

Assay [13] has the same target. The experiment in a line: Adrenergic beta2 receptor (ADRB2) small molecule agonists, cell-based qHTS assay (AID 1963593).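 Also: CHO cells stably overexpressing human ADRB2.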 The method in brief: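 CHO cells stably over-expressing ADRB2 were plated overnight at 37C, then dosed with compounds plus a stimulation mix containing 100uM IBMX and 25uM Ro-20-1724 for 0.5hr at room temperature. cAMP was measured by HTRF competition, 1hr.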

In assay [14] the target is D(2) dopamine receptor (Homo sapiens) (UniProt P14416). The experiment in a line: Dopamine D2 receptor (DRD2) small molecule antagonists, cell-based qHTS assay (AID 1963595; active = well fitted inhibition curve with a large enough effect in the signal ratio in the repeat runs, with a control signal flat; the % refers to the signal ratio). The essentials:
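Antagonism was scored as restored cAMP in HEK293-DRD2 cells. These cells were stimulated with 200 nM NKH477 and 12 nM quinpirole for 30 min at room temperature, in the presence of 0.1 mM Ro20-1724.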

Assay [15] can be described thus: G protein-coupled receptor (GPCR) small molecule agonists, calcium flux assay: HEK293 wild type cell line counter screen (AID 1920065). The essentials: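 Counter-screen of the Tox21 10K library for non-specific calcium release: dye-loaded cells received compounds in DMSO and were monitored by kinetic fluorescence (480/540 nm, 3 min). Fifteen concentrations, run in triplicate.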

Assay [16] is described as follows: p53 small molecule agonists, cell-based qHTS assay with rat liver microsomes: qHTS cell viability counter screen (AID 1963580). Also: nearly all actives have a fitted effect of over 45% in size. Also: potency is read from the fitted curve at half-maximal effect. The essentials:
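p53RE-bla HCT-116 cells (4,000/well) rested 5 h at 37 C, then given Tox21 compounds in DMSO with rat liver microsomes (0.5 mg/mL final) plus NADPH (0.5 mg/mL final) for 16 h at 37 C. Viability read by CellTiter-Glo luminescence after 30 min at room temperature.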

Assay [17] has as its target 5-hydroxytryptamine receptor 2A (Homo sapiens) (UniProt P28223). The experiment in a line: 5-hydroxytryptamine receptor 2A (HTR2A) small molecule agonists, cell-based qHTS assay (AID 1963587). Also: nearly all actives have a fitted effect of over 30% in size. The method in brief:
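HTR2A-CHO cells, plated 18 h at 37 C/5% CO2, dye-loaded 1 h at 37 C; compounds in DMSO added by pin tool (agonist mode). Intracellular calcium flux read as kinetic fluorescence on FDSS over 2 min at 1 s intervals.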

The target of assay [18] is Muscarinic acetylcholine receptor M1 (Homo sapiens) (UniProt P11229). The experiment in a line: Cholinergic receptor muscarinic 1 (CHRM1) small molecule agonists, cell-based qHTS assay (AID 1963589). Also: nearly all actives have a fitted effect of over 35% in size. The essentials:
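Agonist-mode qHTS in CHO cells stably carrying human muscarinic M1. Intracellular calcium is tracked by fluorescence every second after compound transfer; each compound runs at 15 concentrations in three independent runs.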

In assay [19] the target is D(2) dopamine receptor (Homo sapiens) (UniProt P14416). The experiment in a line: Dopamine D2 receptor (DRD2) small molecule agonists, cell-based qHTS assay (AID 1963594). Also: nearly all actives have a fitted effect of over 35% in size. The method in brief: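 HEK293 cells stably expressing DRD2 were cultured 24 h at 37 C, then given Ro20-1724 (0.1 mM final) and compounds for 10 min at room temperature. NKH477 (200nM) was then added for 30 min. cAMP was read by HTRF.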

Assay [20] in a line: Nuclear factor erythroid 2-related factor 2/antioxidant responsive element (Nrf2/ARE) small molecule agonists: luciferase reporter gene qHTS assay in human keratinocytes (AID 1919969). Also: nearly all actives have a fitted effect of over 35% in size. Also: potency is read from the fitted curve at half-maximal effect. A general note: Reporter assays use an easily measured gene product as a stand-in for the process of interest.

Each structure is given as a SMILES string. Several values for one entry are separate records, joined by “and”; a condition that tells them apart may be missing. Equal entries are not always repeated. Inconclusive results are not listed. Some compounds were tested as several samples or in several runs, with calls that do not always agree. Activity calls are given as the source filed them. Unless noted, calls follow the shape of the full dose curve. Numbered stars: 1 amine (or outer) side, 2 acyl side, 3 side chain; on linkers, the order of the positions; unused ones are H or OH. Bridge positions count the residues as written; N and C are the ends. Square brackets hold non-standard residues; d marks the D form. Peptide text beside a SMILES is read from it. I, II: the chains in the order shown. Actinocin(9to1) = Cc1c2oc3c(C)ccc(C(=O)[*:1])c3nc-2c(C(=O)[*:2])c(N)c1=O; NMeV = CN[C@H](C(=O)O)C(C)C; Sar = CNCC(=O)O

Sequence of KiSS-1 receptor (Homo sapiens) (Q969F8 whole entry, looked up): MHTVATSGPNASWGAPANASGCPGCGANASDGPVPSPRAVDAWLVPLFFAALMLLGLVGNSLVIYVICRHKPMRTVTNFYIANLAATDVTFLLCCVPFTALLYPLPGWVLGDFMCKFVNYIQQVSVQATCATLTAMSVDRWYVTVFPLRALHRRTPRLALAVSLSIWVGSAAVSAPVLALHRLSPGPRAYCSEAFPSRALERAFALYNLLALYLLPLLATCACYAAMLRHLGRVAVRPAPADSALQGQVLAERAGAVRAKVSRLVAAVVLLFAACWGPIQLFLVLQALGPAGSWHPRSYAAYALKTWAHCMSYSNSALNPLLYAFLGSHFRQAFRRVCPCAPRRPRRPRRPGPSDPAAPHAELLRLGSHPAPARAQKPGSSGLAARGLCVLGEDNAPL
Sequence of 5-hydroxytryptamine receptor 2A (Homo sapiens) (P28223 whole entry, looked up): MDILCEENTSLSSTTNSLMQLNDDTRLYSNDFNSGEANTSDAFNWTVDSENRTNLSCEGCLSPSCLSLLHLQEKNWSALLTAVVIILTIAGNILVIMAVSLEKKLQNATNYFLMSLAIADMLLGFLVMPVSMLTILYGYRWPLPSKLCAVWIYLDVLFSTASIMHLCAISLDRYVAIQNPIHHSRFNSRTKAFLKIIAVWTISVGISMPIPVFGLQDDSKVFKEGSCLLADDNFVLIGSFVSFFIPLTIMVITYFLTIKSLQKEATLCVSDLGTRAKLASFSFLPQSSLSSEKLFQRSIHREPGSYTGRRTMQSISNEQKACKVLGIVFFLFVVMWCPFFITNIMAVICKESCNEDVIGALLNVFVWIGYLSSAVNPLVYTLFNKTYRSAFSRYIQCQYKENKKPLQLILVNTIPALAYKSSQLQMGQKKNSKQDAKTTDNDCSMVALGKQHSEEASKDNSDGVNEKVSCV
Sequence of Gonadotropin-releasing hormone receptor (Homo sapiens) (P30968 whole entry, looked up): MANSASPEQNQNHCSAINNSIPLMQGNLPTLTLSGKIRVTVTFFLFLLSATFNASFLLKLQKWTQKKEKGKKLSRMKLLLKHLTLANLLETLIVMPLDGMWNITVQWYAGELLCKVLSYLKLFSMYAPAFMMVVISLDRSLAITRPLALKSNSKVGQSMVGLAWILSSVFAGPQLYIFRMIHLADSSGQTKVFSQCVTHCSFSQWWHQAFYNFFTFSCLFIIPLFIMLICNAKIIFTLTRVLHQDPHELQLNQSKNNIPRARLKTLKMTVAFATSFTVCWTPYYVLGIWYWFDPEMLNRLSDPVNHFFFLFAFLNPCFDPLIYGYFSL
Sequence of Beta-2 adrenergic receptor (Homo sapiens) (P07550 whole entry, looked up): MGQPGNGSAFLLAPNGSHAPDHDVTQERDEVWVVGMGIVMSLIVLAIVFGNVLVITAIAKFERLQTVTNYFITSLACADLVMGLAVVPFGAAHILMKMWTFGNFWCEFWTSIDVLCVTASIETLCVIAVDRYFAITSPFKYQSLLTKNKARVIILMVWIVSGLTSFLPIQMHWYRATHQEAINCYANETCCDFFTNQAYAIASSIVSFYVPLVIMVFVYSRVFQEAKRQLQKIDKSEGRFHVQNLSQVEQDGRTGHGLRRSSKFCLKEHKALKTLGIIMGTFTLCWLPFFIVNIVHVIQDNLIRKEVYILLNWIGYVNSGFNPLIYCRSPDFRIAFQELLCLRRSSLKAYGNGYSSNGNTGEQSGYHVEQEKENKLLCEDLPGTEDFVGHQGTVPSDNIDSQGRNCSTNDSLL
Sequence of Muscarinic acetylcholine receptor M1 (Homo sapiens) (P11229 whole entry, looked up): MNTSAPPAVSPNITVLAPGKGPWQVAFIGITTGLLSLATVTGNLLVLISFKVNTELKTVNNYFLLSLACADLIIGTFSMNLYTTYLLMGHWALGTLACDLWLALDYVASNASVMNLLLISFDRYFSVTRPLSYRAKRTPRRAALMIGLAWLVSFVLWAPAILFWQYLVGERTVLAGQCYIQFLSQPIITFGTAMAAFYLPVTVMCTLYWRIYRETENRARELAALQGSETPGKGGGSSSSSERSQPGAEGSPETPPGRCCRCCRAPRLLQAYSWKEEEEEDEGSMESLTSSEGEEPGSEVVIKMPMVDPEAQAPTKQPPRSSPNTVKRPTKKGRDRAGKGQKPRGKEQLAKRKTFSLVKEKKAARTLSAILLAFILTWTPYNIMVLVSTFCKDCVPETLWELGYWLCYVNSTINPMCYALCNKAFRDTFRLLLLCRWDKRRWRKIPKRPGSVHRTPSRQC
Sequence of D(2) dopamine receptor (Homo sapiens) (P14416 whole entry, looked up): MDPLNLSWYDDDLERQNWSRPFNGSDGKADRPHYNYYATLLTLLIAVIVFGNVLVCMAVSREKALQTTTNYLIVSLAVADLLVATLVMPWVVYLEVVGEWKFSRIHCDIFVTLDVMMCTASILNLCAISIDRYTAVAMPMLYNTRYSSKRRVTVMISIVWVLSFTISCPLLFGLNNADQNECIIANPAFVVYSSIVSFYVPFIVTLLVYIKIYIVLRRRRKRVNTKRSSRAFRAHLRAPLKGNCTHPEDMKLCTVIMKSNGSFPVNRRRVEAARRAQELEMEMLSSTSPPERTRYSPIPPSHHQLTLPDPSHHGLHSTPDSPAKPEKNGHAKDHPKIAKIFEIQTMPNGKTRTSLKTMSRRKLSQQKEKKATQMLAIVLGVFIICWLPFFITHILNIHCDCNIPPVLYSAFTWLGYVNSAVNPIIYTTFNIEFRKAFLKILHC

In the case of `CCCN[C@H]1CCc2nc(N)sc2C1`, the Potency entry in assay [1], in assay [2], in [3], in [4], in [5] and in [6] was “inactive” in each case. Besides, the Potency result in assay [7], in [8], in assay [9], in assay [10], in [11] and in assay [12] was “inactive” in each case. In addition, the Potency result in assay [13] and in assay [14] was “inactive” throughout.
As to `O=C(Oc1ccccc1)c1ccc(O)cc1`, the Potency result in assay [1], in [15], in assay [3], in assay [4], in assay [5] and in [16] was “inactive” in each case. Also, the Potency result in assay [6], in assay [7], in assay [17], in [9], in assay [18] and in [10] was “inactive” throughout. The Potency result in [11], in assay [12], in [19] and in [14] was “inactive” in each case. Also, the Potency in [8] is 26.7 µM (active) and 13.3 µM (active).
Turning to `O=C(c1ccc(OCCN2CCCCC2)cc1)c1c(-c2ccc(O)cc2)sc2cc(O)ccc12`, the Potency result in assay [1], in assay [15], in assay [3], in assay [4], in assay [16] and in [7] was “inactive” each time. Also, the Potency result in assay [12], in [13], in assay [19] and in assay [14] was “inactive” in each case. In addition, the Potency is 45.8 µM (active) and inactive in assay [5]; 36.4 µM (active) and inactive in assay [6].
In the case of `CCN(CC)CCNC(=O)c1ccc(N)cc1`, the Potency result in [1], in [2], in [15], in [5], in assay [16] and in assay [6] was “inactive” each time. In addition, the Potency result in [10], in [11], in assay [12], in [13], in assay [19] and in [14] was “inactive” each time.
In the case of `Cc1c2oc3c(C)ccc(C(=O)N[C@@H]4C(=O)N[C@H](C(C)C)C(=O)N5CCC[C@H]5C(=O)N(C)CC(=O)N(C)[C@@H](C(C)C)C(=O)O[C@@H]4C)c3nc-2c(C(=O)N[C@@H]2C(=O)N[C@H](C(C)C)C(=O)N3CCC[C@H]3C(=O)N(C)CC(=O)N(C)[C@@H](C(C)C)C(=O)O[C@@H]2C)c(N)c1=O` (I: T[dV]P[Sar][NMeV] / II: T[dV]P[Sar][NMeV]; ester I:1-I:C, II:1-II:C; linker I:N-II:N via Actinocin(9to1)), the Potency result in assay [1], in [15], in assay [3], in assay [4], in [16] and in [12] was “inactive” each time. For the same molecule, the Potency entry in assay [13], in assay [19] and in assay [14] was “inactive” throughout. Also, the Potency in assay [7] was 2.2 nM (active).
As for `CN(C)c1ccc(C(=C2C=CC(=[N+](C)C)C=C2)c2ccc(N(C)C)cc2)cc1`, the Potency in assay [20] was 6080 nM (active); in [5] it was 32.2 µM (active) and 40.8 µM (active); in [16] it was 22.8 µM (active) and 36.3 µM (active); in assay [6] it was 18.1 µM (active) and 40.8 µM (active) and 17.8 µM (active). Further, the Potency result in [1], in assay [2], in [15], in assay [3], in assay [4] and in [7] was “inactive” in each case.
Take `CCCOC(C(=O)OC1CCN(C)CC1)(c1ccccc1)c1ccccc1`: the Potency result in assay [1], in assay [15], in [3], in [4], in assay [5] and in assay [16] was “inactive” each time. The Potency entry in [6], in assay [7], in [17], in assay [18], in assay [10] and in [11] was “inactive” each time. The Potency result in [12], in assay [19] and in assay [14] was “inactive” in each case. Further, the Potency in assay [9] was 729 nM (active).
As to `O=C(O)CCC(=O)Nc1ccc(S(=O)(=O)Nc2nccs2)cc1`, the Potency entry in assay [20], in assay [1], in assay [2], in [15], in [3] and in [4] was “inactive” each time. The Potency entry in assay [5], in assay [16], in [6], in assay [7], in assay [8] and in assay [17] was “inactive” each time. The Potency entry in assay [9], in assay [18], in assay [10], in assay [11], in assay [12] and in assay [19] was “inactive” in each case. The Potency entry in [14] is “inactive”.
As for `C1COCCO1`, the Potency entry in [20], in [1], in assay [2], in assay [15], in assay [3] and in assay [4] was “inactive” each time. Moreover, the Potency result in assay [5], in assay [16], in [6], in [7], in assay [8] and in assay [17] was “inactive” each time. The Potency result in assay [9], in [18], in assay [10], in [11], in assay [12] and in assay [19] was “inactive” in each case. In [14], the Potency result is “inactive”.
